Measured values from PubChem BioAssay (NCATS).
Inconclusive results are not listed. Where a call stands in place of a potency, no number is given. Activity calls are given as the source filed them. The call rests on the fitted dose curve; in most records, active means well fitted inhibition curve with a large enough effect; inconclusive means small, poorly fitted or top-dose-only effect; inactive means flat fitted curve, though single readings scatter.

System: HB3
Test: qHTS profiling for inhibitors of Plasmodium falciparum proliferation (AID 504749); further: nearly all actives have a fitted effect of over 60% in size
Conditions: P. falciparum in erythrocytes, SYBR Green DNA, 72 h; series mostly up to 12.8 µM
Method in brief: (§1)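 Readout was DNA-dye fluorescence from lysed cultures, ex 485/em 535 nm. Parasitized red cells had grown 72 h with compound; data scaled between 0.29 uM artemisinin and DMSO wells and corrected using vehicle-only plates.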
Potency means the concentration at half of the fitted maximal effect.

| SMILES | Potency |
| --- | --- |
| CC1(C)S[C@H]2C(NC(=O)[C@@H](N)c3ccc(O)cc3)C(=O)N2[C@@H]1C(=O)O (stereo partly drawn) | inactive |
| CN(C)CCc1c[nH]c2ccc(CC3COC(=O)N3)cc12 (stereo not drawn) | inactive |
| C[C@@]12CCC(=O)C=C1C=CC1C2CC[C@]2(C)C1CC[C@@]21CCC(=O)O1 (stereo partly drawn) | inactive |
| NC(CCC(=O)N[C@@H](CS)C(=O)NCC(=O)O)C(=O)O (stereo partly drawn) | 3.16 µM (active) |
| CC(C)Oc1ccc2c(=O)cc(-c3ccccc3)oc2c1 | inactive |
| N[C@@H]1C(O)OC(CO)C(O)C1O (stereo partly drawn) | inactive |
| CC(=O)[C@]1(O)CCC2C3C=C(Cl)C4=CC(=O)C5CC5[C@@]4(C)C3CC[C@]21C (stereo partly drawn) | inactive |
| CO[C@]12C(COC(N)=O)C3=C(C(=O)C(C)=C(N)C3=O)N1CC1NC12 (stereo partly drawn) | 1 µM (active) |
| C[C@@]12C=CC(=O)C=C1CCC1C3CC(O)[C@@](O)(C(=O)CO)[C@]3(C)CC(O)[C@]12F (stereo partly drawn) | inactive |
| CCC1OC(=O)C(C)[C@@H](O[C@H]2C[C@@](C)(OC)C(O)C(C)O2)C(C)[C@@H](O[C@@H]2OC(C)CC(N(C)C)C2O)[C@@](C)(O)CC(C)C(=O)[C@@H](C)C(O)[C@]1(C)O (stereo partly drawn) | inactive |
| CC1C2CCC3C4CC=C5CC(N(C)C)CC[C@@]5(C)C4CC[C@@]32CN1C (stereo partly drawn) | inactive |
| CCC(C)C(=O)OC1CC(O)C=C2C=CC(C)C(CCC(O)CC(O)CC(=O)O)C21 (stereo not drawn) | inactive |
| OCC1OC(n2cnc3c(=S)nc[nH]c32)C(O)C1O (stereo not drawn) | inactive |

System: ICS
Test: as above
Conditions: P. falciparum in erythrocytes, SYBR Green DNA, 72 h; series mostly up to 12.8 µM
Method in brief: as §1

| SMILES | Potency |
| --- | --- |
| CC1(C)S[C@H]2C(NC(=O)[C@@H](N)c3ccc(O)cc3)C(=O)N2[C@@H]1C(=O)O (stereo partly drawn) | inactive |
| CN(C)CCc1c[nH]c2ccc(CC3COC(=O)N3)cc12 (stereo not drawn) | inactive |
| NC(CCC(=O)N[C@@H](CS)C(=O)NCC(=O)O)C(=O)O (stereo partly drawn) | 1.26 µM (active) |
| CC(C)Oc1ccc2c(=O)cc(-c3ccccc3)oc2c1 | inactive |
| N[C@@H]1C(O)OC(CO)C(O)C1O (stereo partly drawn) | inactive |
| CC(=O)OCC(=O)[C@@]12OC3(CCCC3)OC1CC1C3CCC4=CC(=O)C=C[C@@]4(C)[C@]3(F)C(O)C[C@]12C (stereo partly drawn) | 12.6 µM (active) |
| CCC1OC(=O)CC(O)C(C)[C@@H](O[C@@H]2OC(C)[C@H](O[C@@H]3C[C@@](C)(O)C(O)C(C)O3)C(N(C)C)C2O)[C@H](CC=O)CC(C)C(=O)/C=C/C(C)=C/[C@@H]1COC1OC(C)C(O)C(OC)[C@@H]1OC (stereo partly drawn) | 2.82 µM (active) |
| CCC(=O)O[C@@]1(C(=O)CCl)C(C)CC2C3CCC4=CC(=O)C=C[C@@]4(C)[C@]3(F)C(O)C[C@]21C (stereo partly drawn) | 10 µM (active) |
| CC(=O)[C@]1(O)CCC2C3C=C(Cl)C4=CC(=O)C5CC5[C@@]4(C)C3CC[C@]21C (stereo partly drawn) | inactive |
| CO[C@]12C(COC(N)=O)C3=C(C(=O)C(C)=C(N)C3=O)N1CC1NC12 (stereo partly drawn) | 0.355 µM (active) |
| COC1OC(CO)C(OC2OC(C(=O)O)C(OC3OC(COS(=O)(=O)O)C(OC4OC(C(=O)O)C(OC5OC(CO)C(OC6OC(C(=O)O)C(OC7OC(COS(=O)(=O)O)C(OC8OC(C(=O)O)=C[C@H](O)C8OS(=O)(=O)O)C(O)C7NC(C)=O)[C@@H](O)C6O)C(O)C5NC(C)=O)[C@@H](O)C4O)C(O)C3NC(C)=O)[C@@H](O)C2O)C(O)C1NC(C)=O (stereo partly drawn) | 12.6 µM (active) |
| C[C@@]12C=CC(=O)C=C1CCC1C3CC(O)[C@@](O)(C(=O)CO)[C@]3(C)CC(O)[C@]12F (stereo partly drawn) | inactive |
| CCC1OC(=O)C(C)[C@@H](O[C@H]2C[C@@](C)(OC)C(O)C(C)O2)C(C)[C@@H](O[C@@H]2OC(C)CC(N(C)C)C2O)[C@@](C)(O)CC(C)C(=O)[C@@H](C)C(O)[C@]1(C)O (stereo partly drawn) | inactive |
| CC1C2CCC3C4CC=C5CC(N(C)C)CC[C@@]5(C)C4CC[C@@]32CN1C (stereo partly drawn) | inactive |
| COC1CC(O[C@H]2/C(C)=C/CC3CC(C[C@]4(CCC(C)C(C5CCCCC5)O4)O3)OC(=O)[C@H]3C=C(C)/C(=N/O)C4OC/C(=C\C=C\[C@@H]2C)[C@@]43O)OC(C)C1O (stereo partly drawn) | 12.6 µM (active) |
| CCC(C)C(=O)OC1CC(O)C=C2C=CC(C)C(CCC(O)CC(O)CC(=O)O)C21 (stereo not drawn) | inactive |
| OCC1OC(n2cnc3c(=S)nc[nH]c32)C(O)C1O (stereo not drawn) | inactive |

System: JCK
Test: as above
Conditions: P. falciparum in erythrocytes, SYBR Green DNA, 72 h; series mostly up to 12.8 µM
Method in brief: as §1

| SMILES | Potency |
| --- | --- |
| CC1(C)S[C@H]2C(NC(=O)[C@@H](N)c3ccc(O)cc3)C(=O)N2[C@@H]1C(=O)O (stereo partly drawn) | inactive |
| CN(C)CCc1c[nH]c2ccc(CC3COC(=O)N3)cc12 (stereo not drawn) | inactive |
| C[C@@]12CCC(=O)C=C1C=CC1C2CC[C@]2(C)C1CC[C@@]21CCC(=O)O1 (stereo partly drawn) | inactive |
| CC(C)Oc1ccc2c(=O)cc(-c3ccccc3)oc2c1 | inactive |
| CCCCCCCCCc1ccc(OCCOCCOCCOCCOCCOCCOCCOCCOCCO)cc1 | inactive |
| CC(=O)O[C@@]1(C(C)=O)CCC2C3CC(C)C4=CC(=O)CC[C@@]4(C)C3CC[C@]21C (stereo partly drawn) | inactive |
| N[C@@H]1C(O)OC(CO)C(O)C1O (stereo partly drawn) | inactive |
| CC(=O)OCC(=O)[C@@]12OC3(CCCC3)OC1CC1C3CCC4=CC(=O)C=C[C@@]4(C)[C@]3(F)C(O)C[C@]12C (stereo partly drawn) | inactive |
| CCC1OC(=O)CC(O)C(C)[C@@H](O[C@@H]2OC(C)[C@H](O[C@@H]3C[C@@](C)(O)C(O)C(C)O3)C(N(C)C)C2O)[C@H](CC=O)CC(C)C(=O)/C=C/C(C)=C/[C@@H]1COC1OC(C)C(O)C(OC)[C@@H]1OC (stereo partly drawn) | inactive |
| C=Cc1c(C)/c2[n-]/c1=C\c1[n-]c(c(CC)c1C)/C=c1\[n-]c3c(c1C)C(=O)C(C(=O)[O-])C=3c1[n-]c(c(C)c1CCC(=O)[O-])\C=2.[Cu].[Na+].[Na+] (stereo not drawn) | inactive |
| CCC(=O)O[C@@]1(C(=O)CCl)C(C)CC2C3CCC4=CC(=O)C=C[C@@]4(C)[C@]3(F)C(O)C[C@]21C (stereo partly drawn) | inactive |
| CC(=O)[C@]1(O)CCC2C3C=C(Cl)C4=CC(=O)C5CC5[C@@]4(C)C3CC[C@]21C (stereo partly drawn) | inactive |
| CO[C@]12C(COC(N)=O)C3=C(C(=O)C(C)=C(N)C3=O)N1CC1NC12 (stereo partly drawn) | 5.01 µM (active) |
| C[C@@]12C=CC(=O)C=C1CCC1C3CC(O)[C@@](O)(C(=O)CO)[C@]3(C)CC(O)[C@]12F (stereo partly drawn) | inactive |
| CCC1OC(=O)C(C)[C@@H](O[C@H]2C[C@@](C)(OC)C(O)C(C)O2)C(C)[C@@H](O[C@@H]2OC(C)CC(N(C)C)C2O)[C@@](C)(O)CC(C)C(=O)[C@@H](C)C(O)[C@]1(C)O (stereo partly drawn) | inactive |
| CC1C2CCC3C4CC=C5CC(N(C)C)CC[C@@]5(C)C4CC[C@@]32CN1C (stereo partly drawn) | inactive |
| CCC(C)C(=O)OC1CC(O)C=C2C=CC(C)C(CCC(O)CC(O)CC(=O)O)C21 (stereo not drawn) | inactive |
| OCC1OC(n2cnc3c(=S)nc[nH]c32)C(O)C1O (stereo not drawn) | inactive |
